Lassa entry – Lassa virus entry inhibition | Lassa virus pseudotyped entry inhibition, cell-based qHTS | Potency, µM (highest dose often 49.2 µM), inactives show at the top dose activity change, negative = inhibition, most hits filed as inhibitors | actives 4.1% (n = 18,000)
MARV entry inh – inhibitors of Marburg virus binding or entry into cells | Marburg virus pseudotype entry/binding inhibition, cell-based | Potency, µM (series often up to 49.2 µM), for inactives: top-dose activity change, negative = inhibition, actives largely listed as inhibitors | actives 6.5% (n = 18,000) | AID 720532
Starred values were filed as active, the others as inactive; ? = inconclusive; · = not tested or not shown; ! = not confirmed by another sample; [ ] = dose if it differs, or a comment. Hits are enriched below; roughly 8.6% of the tested compounds scored in any of these assays. Calls come from the whole dose curve; tested in HEK293 cells. % is set by controls: 0 for no effect and ±100 for the full control effect; potency is the fitted concentration of half-maximal effect.

SMILES	Lassa entry	MARV entry inh
COc1ccc(NC(=O)OCCN2CCN(Cc3ccccc3)CCC2=O)cc1	5.2%	22.2%
CCN(CC)CC1CCN(c2ncc3ncnc(Nc4ccc(F)c(Cl)c4)c3n2)CC1	?	3.55µM*
NC1CCc2cc(O)c(O)cc2C1 (stereo not drawn)	-0.3%	22.4µM*!
COc1ccc2[nH]c(C(=O)c3ccccc3)cc2c1	-8.9%	3.16µM*
CC1(C)CC[C@]2(C(=O)O)CC[C@]3(C)C(=CCC4[C@@]5(C)CC[C@H](O)C(C)(C)[C@@H]5CC[C@]43C)C2C1 (stereo partly drawn)	?	-17.4%
Oc1ccc(Cl)cc1	-4.3%	-16.3%
COC(=O)CC=C1c2ccccc2OC[C@@H](OC)[C@H]1C	-25.0%[8.59 µM]	2.4%[8.59 µM]
COc1ccc(C(C)=O)c(O)c1	13.9%	18.6%
C#CCN1C(=O)[C@]2(O[C@H](COc3ccccc3)CC3=C2CCC3)c2ccccc21	·	-41.4%[8.59 µM]
c1ccc2sc(N3CCN(Cc4ccc5c(c4)OCO5)CC3)nc2c1	33.6%	8.2%
COc1ccc(NC(=O)c2ccc(-c3ccc(-c4noc(C)n4)cc3C)cc2)cc1OCCN(C)C	22.4µM*	3.55µM*
O=C(c1n[nH]c2c1CCCC2)N1CCOc2ccc(C(O)C3CCCCC3)cc2C1 (stereo not drawn)	8.91µM*	11.2µM*
C=C(C)[C@]12C[C@@H](C)[C@@]34OC(Cc5ccccc5)(O[C@@H]1[C@@H]3C=C(COC(=O)Cc1cc(OC)c(O)cc1I)C[C@]1(O)C(=O)C(C)=C[C@@H]41)O2	20µM*	14.1µM*
COc1ccc(COC(=O)NN=C2C[C@@H](O)[C@@H](O)[C@@H]3[C@H]4C(=O)N(Cc5ccc6c(c5)OCO6)C(=O)[C@@H]4CC[C@H]23)cc1	·	4.1%[8.59 µM]
Cc1ccc(C=CC2=C[C@]3(C)C[C@]2(C)[C@H](c2ccc(C)cc2)CC3=O)cc1	-8.1%[8.59 µM]	-3.6%[8.59 µM]
COC(=O)CC=C1c2ccccc2C[C@H](OC)[C@@H]1C	2.5%[8.59 µM]	-1.1%[8.59 µM]
C=C1CC[C@H](O)C/C1=C\C=C1/CCC[C@]2(C)[C@@H]([C@H](C)CCCC(C)C)CC[C@@H]12	?	-4.2%
O=[N+]([O-])c1ccc(O)c2ncccc12	11.2µM*	15.8µM*
OCCOCCN1CCN(C(c2ccccc2)c2ccc(Cl)cc2)CC1 (stereo not drawn)	-16.9%	?
Cc1ccc(S(=O)(=O)/C=C\C#N)cc1	15.8µM*	10µM*
CC(C)C[C@H]1COc2cc(NC3CC3)ccc2S(=O)(=O)N1	-10.4%	12.7%
CC(C)[C@@H](C)/C=C/[C@@H](C)[C@H]1CC[C@H]2/C(=C/C=C3\C[C@@H](O)CC[C@@H]3C)CCC[C@]12C	22.4µM*	12.7%
C=CCN1c2ccccc2[C@]23CCC(=O)N(Cc4cc(OC)c(OC)c(OC)c4)C2=NC(C(=O)OC)=C(C(=O)OC)[C@H]13	-15.4%[8.59 µM]	-6.7%[8.59 µM]
CN(CCc1ccc(Cl)c(Cl)c1)CC(O)COc1ccc(NS(C)(=O)=O)cc1 (stereo not drawn)	3.1%	?
O=C1C2CC3CC1CC(O)(C3)C2	3.9%	10.5%
SMILES	Lassa entry	MARV entry inh
CN(C)CCCSC(=N)N	-0.7%	14.1µM*!
COC(=O)C1=C(C)N(Cc2ccccc2)C(=NCCc2c[nH]c3ccccc23)NC1c1cccc(F)c1 (stereo not drawn)	·	-16.8%[8.59 µM]
COc1ccc([C@]23Cc4cc(C#N)ccc4[C@H](O2)c2c(cc(C)n(-c4ccccc4)c2=O)O3)cc1	12.2%[8.59 µM]	2.3%[8.59 µM]
C#CCCCON=C1C[C@@H](O)[C@@H](O)[C@@H]2[C@H]3C(=O)N([C@@H](C)c4ccccc4)C(=O)[C@@H]3CC[C@H]12	8.6%[8.59 µM]	?
COc1cc2ncnc(Nc3ccc4c(cnn4Cc4ccccc4)c3)c2cc1OC	-23.8%	?
COC(=O)N[C@@H](c1ccco1)[C@]1(C(=O)OC)CCCC1=O	-2.1%[8.59 µM]	?
COC(=O)CC=C[C@@H](C)[C@@H](C=NO[C@H](C)c1cn([C@@H]2COC[C@@H]2O)nn1)N[S+](=O)([O-])c1ccc(C)cc1	3.8%[8.59 µM]	10.4%[8.59 µM]
CN(C)c1ccc(-c2nc(NC3CCNCC3)c3ccccc3n2)cc1	-27.8%	14.1µM*
Cc1cccc(CN2CCN([C@H]3C[S+](=O)([O-])N[C@H]3COCc3ccccc3)CC2)c1	45.5%	?
CC(=O)C1CC2C=CCOP(=O)(O2)O1 (stereo not drawn)	2.5%	?
CNc1ccc2oc(C[C@@H]3OC4(CC[C@@H]3C)O[C@H]([C@@H](C)C(=O)c3ccc[nH]3)[C@H](C)C[C@H]4C)nc2c1C(=O)O (stereo partly drawn)	2.82µM*	2.82µM*
COc1cccc([C@@H]2NC(=O)CC=C[C@H](C)[C@H](c3cccc(OC)c3)NC(=O)CC=C[C@H]2C)c1	5.4%[8.59 µM]	15.8%[8.59 µM]
O=Nc1ccc(O)c2ncccc12	2.51µM*	3.98µM*
CC(C)C1C(=O)N(Cc2cn(CC3CCCCC3)nn2)CCS(=O)(=O)N1Cc1ccc(-c2ccc(Cl)nc2)cc1 (stereo not drawn)	11.4%	?
COc1ccc(OC)c(-c2ccccc2C=NNS(=O)(=O)c2ccc(C)cc2)c1	-3.7%[8.59 µM]	?
O=C1Nc2ccccc2C1=C1CCc2cc(O)ccc21	·	-21.1%
Cc1[nH]c(/C=C2/C(=O)Nc3ccc(S(=O)(=O)Cc4c(Cl)cccc4Cl)cc32)c(C)c1C(=O)N1CCCC1CN1CCCC1 (stereo not drawn)	-4.2%	14.1µM*
COc1ccc(Nc2nccc(NCCO)n2)cc1	6.0%	18.0%
COc1c(C2=CC(=O)N(C)C2=O)c2c(n1C)C(=O)c1ccccc1C2=O	-24.2%	20µM*
COc1cc(C(=S)N2CCOCC2)cc(OC)c1OC	-9.4%	-2.5%
CCCCCN=c1ccn(Cc2ccccc2)c2ccccc12	20µM*	14.1µM*
CCC(=O)O[C@H]1CC[C@H]2[C@@H]3CCc4cc(O)ccc4[C@H]3CC[C@]12C	?	-29.9%
COC(=O)N[C@H](C(C(=O)OC)=C(C)NCc1ccccc1)c1cccs1	·	8.1%[8.59 µM]
COc1ccc(CCN(C)CCc2ccc(OC)c(OC)c2)cc1OC	-12.6%	-28.6%
CCN1C(=NCc2ccc3c(c2)OCO3)NC(CCc2ccccc2)C(C(=O)OC)=C1C (stereo not drawn)	48.8%[8.59 µM]	-29.8%[8.59 µM]
CC[C@@]1(O)C[C@H](O[C@H]2C[C@H](N(C)C)[C@H](O[C@H]3C[C@H](O)[C@H](O[C@H]4CCC(=O)[C@H](C)O4)[C@H](C)O3)[C@H](C)O2)c2c(cc3c(c2O)C(=O)c2c(O)cccc2C3=O)[C@H]1C(=O)OC	8.91µM*	?
CC(=O)OC1CC2C(C)(C)C(O)CC(O)[C@@]2(C)C2CC[C@@]3(C)C(=CC(=O)OC3c3ccoc3)[C@]12C (stereo partly drawn)	0.2%	-26.5%
O=c1[nH]cnc2c1ncn2[C@@H]1O[C@H](CO)[C@@H](O)[C@H]1O	3.5%	9.6%
O=C1NC(=O)C(c2ccc(Cl)cc2)=C1Nc1ccc(Cl)c(C(=O)O)c1	46.8%	?
O=C(C=Cc1ccc2c(c1)OCO2)c1ccc(F)cc1	3.1%[8.59 µM]	-9.4%[8.59 µM]
